Assay outcomes as filed in PubChem BioAssay.
The list is not random: actives were taken first. Their share in the collection is about 3.5%.
TEAD-YAP inh = TEAD-YAP interaction inhibition, primary screen, TEAD-YAP interaction inhibitor project, luminescence, HEK-TIYL cells; TEAD-Gal4/YAP UAS-luciferase luminescence; inhibition, % at 9.12 µM; 640,000 tested, 1.4% active; in the data active = inhibition above about 32%;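 note: 0% = median of test compound wells and 100% = reference inhibitor wells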
GPR151 activ = activators of human GPR151, primary screen, cell-based, PathHunter beta-arrestin, luminescence; PathHunter beta-arrestin GPR151 cells; activation, % at 11.2 µM; 650,000 tested, 1% active; in the data active = activation above about 4.9%;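 note: 0% = median of compound wells and 100% = cells with positive control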
FBW7 activator = FBW7 E3 ligase activators, primary screen, biochemical, AlphaScreen, human; AlphaScreen FBW7–phospho-cyclin E peptide binding, activator screen; normalized activity (activation), % at 26.1 µM; AID 1259310, 2017; 650,000 tested, 0.13% active; F-box/WD repeat-containing protein 7 (Homo sapiens), Q969H0; in the data active = normalized activity above about 1.9%;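 note: purified mutant Fbw7 with reduced substrate affinity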
MITF primary = MITF inhibitors, primary screen, biochemical, AlphaScreen, human | Microphthalmia-associated transcription factor (Homo sapiens), O75030 | AlphaScreen MITF homodimerization, bead proximity signal | inhibition, % at 2.6 µM | 650,000 tested, 0.91% active; in the data active = inhibition above about 50%;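 note: 0% = vehicle wells with protein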
GPR151 confirm = GPR151 activators, triplicate retest, confirmation, cell-based, PathHunter beta-arrestin, luminescence; GPR151 PathHunter beta-arrestin cells, 90 min; % of EA-reagent control over plate median; activation, % at 11.2 µM; shares compounds with GPR151 activ; 6,700 tested, under 10 active;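 active = mean percent activation across replicates above the confirmation screen cutoff of 4.91%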
GPR119 ag = GPR119 activators in beta-arrestin cells, counter-screen for GPR151 activator project, cell-based, PathHunter beta-arrestin, luminescence, triplicate. shares compounds with GPR151 activ. 90 min; 0 = compound-well median, 100 = enzyme-acceptor control. activation, % at 11.2 µM. 6,700 tested, 0.3% active. AID 1508611, 2020;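 active = mean percent activation in the counterscreen above 29.09%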;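 note: counterscreen on off-target GPR119 to flag nonselective hits from the GPR151 activator screen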
Target sequence (Q8TDV5 whole entry, looked up): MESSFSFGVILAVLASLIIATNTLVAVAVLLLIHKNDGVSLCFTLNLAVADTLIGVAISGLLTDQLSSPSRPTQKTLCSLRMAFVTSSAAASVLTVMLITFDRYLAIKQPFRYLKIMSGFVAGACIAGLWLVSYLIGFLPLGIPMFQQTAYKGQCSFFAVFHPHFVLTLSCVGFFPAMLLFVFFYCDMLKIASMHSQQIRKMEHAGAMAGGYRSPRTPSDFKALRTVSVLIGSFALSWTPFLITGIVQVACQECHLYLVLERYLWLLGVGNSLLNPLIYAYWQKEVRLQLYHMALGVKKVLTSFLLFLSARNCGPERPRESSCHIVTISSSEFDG
Active calls of the source: *; . = no result shown.

SMILES	TEAD-YAP inh	GPR151 activ	FBW7 activator	MITF primary	GPR151 confirm	GPR119 ag
COC(=O)c1ccc(C(=O)Nc2nc3ccc([N+](=O)[O-])cc3s2)cc1	3	-2	0	24	.	.
O=C1C2C3C=CC(CO)(O3)C2C(=O)N1c1cccc(Br)c1 (stereo not given)	-1	-1	0	-9	.	.
Cc1ccn2c(C(=O)Nc3ccc(Cl)cc3)c(C)nc2c1	-7	5.5*	0	15	1	3
COc1coc(C(=O)N2CCN(c3ccccc3F)CC2)cc1=O	4	-1	0	5	.	.
Cc1ccc(C(=O)COC(=O)C(Cc2ccccc2)N2C(=O)C3C4C=CC(C4)C3C2=O)cc1 (stereo not given)	-1	-1	0	-15	.	.
Nc1nonc1C(=O)NCCNCc1ccccc1Cl	-7	-1	0	6	.	.
CCOCCOC(=O)c1[nH]c2c(c1C)C(=O)CC(c1ccc(OCC)cc1)C2 (stereo not given)	6	0	0	4	.	.
CCOC(=O)COc1cccc(/C=C2\Oc3cc(OC)ccc3C2=O)c1	-1	0	0	5	.	.
O=S(=O)(c1ccc(F)cc1)N1CCSCC1	-6	5.8*	0	-7	1	12
CCC(C)N1C(=O)/C(=C\c2ccco2)SC1=S (stereo not given)	2	8.1*	0	-2	0	2
COCCN1C(=O)C(O)=C(C(=O)c2cc3ccccc3o2)C1c1cccc([N+](=O)[O-])c1 (stereo not given)	8	5.7*	0	10	-1	-11
COC(=O)c1sc2ccccc2c1NC(=O)C1CC1	-4	0	0	-4	.	.
CCC(=O)Nc1sc2c(c1C(=O)Nc1ccccc1C(=O)OC)CCC(C(C)(C)C)C2 (stereo not given)	-1	5.2*	0	1	-1	-12
CCOC(=O)CSc1nc2ccccc2c(=O)n1Cc1ccccc1OC	6	5.2*	0	7	0	1
N#Cc1c(-c2ccccc2)cc(-c2cccs2)nc1SCCN1CCCCCC1	-6	1	0	5	.	.
CN(C)c1cccc(Nc2nc(Nc3ccccc3)c3ncn(-c4ccsc4)c3n2)c1	-67	5.6*	0	9	-1	-8
CCC(=O)c1c(NC(=O)c2ccc(C)cc2)sc2c1CCN(CC)C2	-1	1	0	-11	.	.
COc1cc(S(=O)(=O)NCCCn2ccnc2)ccc1Cl	-10	0	0	-2	.	.
COc1ccc(Nc2nc(N3CCN(C)CC3)c3ccccc3n2)cc1	2	9.5*	0	4	1	-3
CN(C(=O)c1ccc(F)cc1)c1ccccc1C(=O)NCc1ccccc1	8	9.0*	0	0	1	14
CCC(C)c1ccc(NC(=O)CN(C)CC(=O)Nc2cccc(OC)c2)cc1 (stereo not given)	-1	6.1*	0	33	1	-3
Nc1ncccc1C(=O)OCC(=O)c1ccc(Cl)cc1	-29	0	0	4	.	.
CC(C)(O)C#Cc1ccc(C(=O)NC(Cc2c[nH]c3ccccc23)C(=O)O)cc1 (stereo not given)	-3	12*	0	-2	1	7
CC1=C(C(=O)OCCOC(C)C)C(c2ccc(F)cc2)C2=C(CC(C)(C)CC2=O)N1 (stereo not given)	15	-1	0	0	.	.
CCn1c(CCNC(=O)Cc2c(F)cccc2Cl)nnc1SC	8	1	0	3	.	.
CCOc1ccc(-n2c(=S)sc3c2nc(SCC(=O)O)n2c4ccccc4nc32)cc1	-8	-2	0	-26	.	.
CC(C)[C@@H]1NC(=O)[C@@H]2C[C@H](NCc3cn(C)nc3-c3ccccc3)CN2C1=O	-6	13*	0	-4	4	14
